Screens from PubChem.
Compounds with a hit are over-represented: about 2.4% of the library has one in this group of screens.
Anthrax LT inh – inhibitors of anthrax lethal toxin internalization; AID 912; Potency, µM (top dose mostly 40 µM), inactives show at the highest dose activity change, negative = inhibition, actives largely listed as inhibitors; hit rate 0.67% among 70,000; Cells, anthrax lethal toxin internalization, FRET ratio (460/530); note: % is set by controls: 0 for no effect and ±100 for the full control effect; nearly all actives have a fitted effect of over 50% in size
AmpC inh det – AmpC beta-lactamase inhibition, detergent assay | P00811 | Potency, µM (highest dose often 28.7 µM), without a hit: at the top dose activity change, negative = inhibition | hit rate 0.09% among 71,000 | purified AmpC, nitrocefin hydrolysis with detergent; active = well fitted curve in the direction sought with a large enough effect; inconclusive = small, poorly fitted or top-dose-only effect; note: % is set by controls: 0 for no effect and ±100 for the full control effect
Target sequence (P00811 whole entry, looked up): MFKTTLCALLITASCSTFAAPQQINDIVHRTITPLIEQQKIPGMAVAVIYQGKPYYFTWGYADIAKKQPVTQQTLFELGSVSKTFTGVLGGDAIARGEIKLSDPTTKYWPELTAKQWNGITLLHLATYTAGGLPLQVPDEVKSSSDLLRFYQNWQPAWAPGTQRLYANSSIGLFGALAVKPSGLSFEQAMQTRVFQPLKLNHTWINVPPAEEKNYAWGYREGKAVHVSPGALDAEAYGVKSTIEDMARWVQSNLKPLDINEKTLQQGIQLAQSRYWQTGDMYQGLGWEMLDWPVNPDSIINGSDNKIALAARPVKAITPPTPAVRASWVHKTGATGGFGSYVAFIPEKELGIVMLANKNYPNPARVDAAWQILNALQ
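E. coli AmpC (5.3 nM) in 20 mM phosphate pH 7.0 with 0.01% Triton X-100, preincubated 15 min RT with compound; nitrocefin (2 uL of 800 uM stock) hydrolysis followed by 480 nm absorbance every 20 s over 4 min.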
Prx2 Sm inh – blocks S. mansoni peroxiredoxin 2 enzymatic activity. S. mansoni Prx2 activity coupled to TGR/GSH (TGR is thioredoxin glutathione reductase), NADPH fluorescence loss, qHTS. Potency, µM. hit rate 0.07% among 65,000
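Activity is read as the drop in NADPH fluorescence (365/450 nm), recorded every 30 sec for 8 min after H2O2 addition. Prx2 is coupled to TGR-driven NADPH oxidation through glutathione, in phosphate buffer pH 7.4.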
AmpC nodet inh – blocks E. coli AmpC beta-lactamase in absence of detergent. AmpC nitrocefin hydrolysis, absorbance 480 nm, no detergent. Potency, µM (highest dose often 28.7 µM), for inactives: top-dose activity change, negative = inhibition. hit rate 1.8% among 71,000; note: % of control where 0% means no effect
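Enzyme, pH 7.0 phosphate. Compound titrations were pre-incubated with AmpC for 15 min at room temperature before nitrocefin (stock 800 uM) addition; product formation was recorded at 480 nm every 20 s for 4 min.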
* = called active by the depositor; u = inconclusive; x = not tested or not shown; [ ] = remark or other dose. Unless noted, calls come from the whole dose curve. Potency is the fitted concentration of half-maximal effect.

SMILES	Anthrax LT inh	AmpC inh det	Prx2 Sm inh	AmpC nodet inh
CN1CCN(CCNC(=O)c2cc3c(=O)n(C)c4ccccc4c3n2C)CC1	u	12%	>57	4µM*[single pt active]
c1ccc(-c2cccc(N3CCC4(CCNCC4)CC3)c2)cc1	10µM*	-3%	>57	113%
C[N+](C)(C)[C@@H](C1=CCCC1=O)c1ccccc1	u	-1%[5.75 µM]	>57	-5%[5.75 µM]
O=C(CN1CCC(n2nnc3cc(F)ccc32)CC1)NC1CC1	-8%	-3%	>57	3%
CSc1nc2ccccc2n1CC(=O)Nc1ccccc1	16µM*	4%	x	6%
COc1cccc(C2CC(c3ccc(C)cc3)n3nc(N)nc3N2)c1 (configuration not stated)	6%	12%	>57	4µM*[single pt active]
CN(C)CCC(=O)[C@@]1(O)CC[C@H]2[C@H]3CC=C4C[C@@H](O)CC[C@]4(C)[C@H]3CC[C@]21C	-14%[8 µM]	-3%[5.75 µM]	>57	9%[5.75 µM]
CC1=CS/C(=C(/C#N)C(=O)N2CCCCC2)N1c1ccccc1	2%	-1%	x	5%
CCCN1CCN(CCCNC(=O)c2cc3c(=O)n(C)c4ccccc4c3n2C)CC1	13µM*	12%	>57	4µM*[single pt active]
NC1(P(=O)(O)O)CCCCC1	-7%[8 µM]	-3%[5.75 µM]	>57	0%[5.75 µM]
CC(Sc1nc(-c2ccccc2)cc(C(F)(F)F)n1)C(=O)N1CCCC1 (configuration not stated)	-2%	14%	>57	4µM*[single pt active]
CCCC[C@@H]1C[C@H]1C(NC(=O)c1ccco1)c1ccccc1C(F)(F)F (some centres not stated)	u	-4%	>57	-18%
CC[C@@H]1[C@H]2CCCCN3[C@@H]2[C@@H](C[C@H]3[C@@H]2C[C@H](C)C(=O)O2)[C@@H]2[C@H]1OC(=O)[C@H]2C	u	-4%	>57	58%
CCCc1cc(C(=O)Nc2sc3c(c2C(=O)OCC)CCCC3)no1	-12%	8%	>57	4µM*[single pt active]
CN(C)CCC(C#N)(c1ccccc1)c1ccccc1	21%[8 µM]	-3%[5.75 µM]	>57	14%[5.75 µM]
CCCn1c(C)c(C(=O)c2ccc3ccccc3c2)c2ccccc21	13µM*	-5%	>26	19%
c1ccc(C(c2ccccc2)N2CC3(CCNCC3)C2)cc1	10µM*	-3%	>57	36%
Cc1nnc(SCC(=O)Nc2nsc(-c3ccccc3)n2)s1	x	-4%	>57	-12%
CC(C)CC(NS(=O)(=O)c1ccc2c(c1)oc(=O)n2C)C(=O)NC1CCCc2ccccc21 (configuration not stated)	-2%	12%	>57	4µM*[single pt active]
Nc1nc(SCc2ccccc2)ns1	u	-4%	>57	-17%
Clc1ccc(-c2nnc(N3CCCC3)nn2)cc1	x	-20%	>57	10µM*
Nc1nc2c(s1)CCc1c-2cnn1-c1ccccc1	10µM*	-7%	>57	6%
Oc1cc(Cl)c(Cl)cc1Cl	u	6%	x	-18%
C[C@@H]1CC[C@@H]2N(C1)C[C@H]1[C@@](O)([C@H](O)C[C@]3(O)[C@H]4CC[C@H]5[C@]6(O)O[C@]4(C[C@]13O)[C@@]5(C)CC[C@@H]6O)[C@@]2(C)O	3%[8 µM]	0%[5.75 µM]	>57	-5%[5.75 µM]
CCCCCCCCCC(=O)N[C@@H](CN1CCOCC1)[C@@H](O)c1ccccc1	-11%	-4%	>57	124%
SMILES	Anthrax LT inh	AmpC inh det	Prx2 Sm inh	AmpC nodet inh
COc1ccc(NC(=O)NCCCN2CCc3ccccc3C2)cc1	-9%	14%	>57	4µM*[single pt active]
Cc1cccc(-c2nc(CS(=O)CC(=O)N3CCCCC3)c(C)o2)c1 (configuration not stated)	-3%	16%	>57	4µM*[single pt active]
Cc1ccc2c(c1)-c1c(cnn1CC(=O)Nc1ccccc1N1CCN(C)CC1)CO2	5µM*	8%	>57	117%
Cn1c(C(=O)NC2CC2)cc2c(=O)n(C)c3ccccc3c21	3%	9%	>57	4µM*[single pt active]
CCCN1C(=O)c2cc(C(=O)NCc3ccc(OC)cc3)ccc2C1O (configuration not stated)	0%	12%	>57	3.2µM*[single pt active]
O=C(NCc1ccco1)C1CCN(c2ccc(N3CCOCC3)nn2)CC1	5%	11%	>57	4µM*[single pt active]
Cn1c(C(=O)NCCN2CCOCC2)cc2c(=O)n(C)c3ccccc3c21	-18%	10%	>57	106%
CCC(Oc1ccc2ccccc2c1)C(=O)O (configuration not stated)	-12%	-1%	>57	3%
Cc1nn(Cc2ccc(Cl)cc2)c(C)c1NC(=O)c1cc(-c2ccco2)on1	-18%	-6%	>57	25%
CCOc1cccc(-c2nnc3sc(COc4ccc(C)cc4)nn23)c1	-13%	1%	>57	16%
